ssDAF-12 act: activates DAF-12 receptor from parasite S. stercoralis | hit rate 1% among 370,000 | activation, % at 6.8 µM | HEK293 ssDAF-12/GRIP1 lit1-tk-luc reporter, luminescence; % of 3 µM dafachronic acid response;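 active = activation above the mean over all tested compounds plus 3 SD, cut at about 0.9% in these data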;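 note: 0% = DMSO-only wells and 100% = 3 µM delta7-dafachronic acid wells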
hgDAF12 agonist: hgDAF-12 agonism, primary luciferase screen; HEK293 GAL4-hgDAF12 UAS-luciferase reporter, agonist luminescence; normalized to butyrate control; activation, % at 6.8 µM; hit rate 1.8% among 370,000;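 active = activation above a cutoff set at the mean of all screened compounds plus 3 SD, cut at about 10% in these data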;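 note: 0% = DMSO wells and 100% = sodium butyrate wells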
DAX1 inh-1: DAX1 (NR0B1) inhibition, primary screen; HEK293T StAR-luciferase reporter, SF-1/DAX-1 repression relief; inhibition, % at 6.8 µM; hit rate 1.1% among 370,000;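 active = inhibition above the mean over all tested compounds plus 3 SD, cut at about 3.6% in these data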;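 note: 0% = DAX-1 cells with DMSO and 100% = cells lacking DAX-1 with DMSO; higher inhibition means more luminescence from relief of DAX-1 repression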
hcDAF-12 act: activates DAF-12 receptor from parasite H. contortus; HEK293 hcDAF-12 lit1-tk-luc reporter, luminescence; 0% DMSO, 100% Δ7-dafachronic acid; activation, % at 6.8 µM; hit rate 1.4% among 370,000;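 active = activation above the mean of all tested compounds plus 3 SD, cut at about 5.5% in these data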;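 note: 100% = response to 3 µM Δ7-dafachronic acid high control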
SMARCA2 act: activators of SMARCA2 function | hit rate 1% among 370,000 | AID 652017 | MG213 cells, MMTV-luciferase reporter, dexamethasone, overnight | activation, % at 9.1 µM; in the data active = activation above about 7.8%;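 note: 0% = vehicle wells and 100% = reference activator wells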
DAX1 inh-2: NR0B1 (DAX1) inhibition. AID 504766. hit rate 0.99% among 340,000. inhibition, % at 6.75 µM. HEK293 Gal4-DAX1 luciferase reporter, luminescence. P51843;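 active = inhibition above the mean over all tested compounds plus 3 SD, cut at about 4.2% in these data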;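 note: 0% = DAX1-transfected cells with DMSO and 100% = empty-vector control cells with DMSO; inhibition shows as a rise in luminescence from relieved DAX1 repression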
Target sequence (P51843 207-470 limits assumed): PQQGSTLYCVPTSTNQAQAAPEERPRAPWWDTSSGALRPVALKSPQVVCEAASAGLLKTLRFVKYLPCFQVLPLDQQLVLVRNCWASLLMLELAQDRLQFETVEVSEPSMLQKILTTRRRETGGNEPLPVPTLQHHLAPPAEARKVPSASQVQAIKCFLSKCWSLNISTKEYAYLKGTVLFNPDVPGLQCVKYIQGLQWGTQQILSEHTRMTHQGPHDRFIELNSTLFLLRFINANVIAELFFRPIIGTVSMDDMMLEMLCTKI
LXR ag: LXR-beta agonism as hcDAF-12 counter-screen; shares compounds with hcDAF-12 act; activation, % at 6.8 µM; HEK293 Gal4-LXR tk-luc reporter, luminescence, 24 h; normalized: DMSO 0%, positive control 100%; 3,400 tested, under 10 active;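 active = mean percent activation of the reporter above a cutoff set as the average over tested compounds plus their standard deviation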
hcDAF12 ag: hcDAF-12 agonism, confirmation assay | shares compounds with hcDAF-12 act | HEK293 hcDAF-12 lit1-tk-luc reporter, luminescence; % of Δ7-dafachronic acid response | activation, % at 6.8 µM | hit rate 61% among 3,400;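 active = mean activation across triplicate tests above the threshold derived from the earlier primary screen, cut at about 5.5% in these data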;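 note: 0% = DMSO only wells and 100% = 3 µM Δ7-dafachronic acid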
hgDAF12 ag: hgDAF-12 agonism, confirmation assay. activation, % at 6.8 µM. hit rate 80% among 3,300. AID 743050. shares compounds with hgDAF12 agonist. HEK293 GAL4-hgDAF12 luciferase reporter, agonist mode; percent of butyrate response;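 active = mean activation over triplicate wells above the hit cutoff derived from the earlier primary screen, cut at about 11% in these data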;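 note: 0% = DMSO low control and 100% = 2 mM sodium butyrate high control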
LXRb DAF12 ctr: activates human LXR-beta, counter-screen for DAF-12 agonists; HEK293 Gal4-LXR luciferase reporter, 24 h; 3,300 tested, under 10 active; activation, % at 6.8 µM; shares compounds with hgDAF12 agonist;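 active = mean activation of the triplicate above a set limit carried over from the primary screen, none filed active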
Numbers without * were called inactive; x = no result shown. Hits are enriched below; roughly 4.8% of the tested compounds scored in any of these assays.

SMILES	ssDAF-12 act	hgDAF12 agonist	DAX1 inh-1	hcDAF-12 act	SMARCA2 act	DAX1 inh-2	LXR ag	hcDAF12 ag	hgDAF12 ag	LXRb DAF12 ctr
Cn1ccnc1SCC(=O)Nc1ccccc1	-1	0	0	-1	3	0	x	x	x	x
CCCCCC1(C)NC(=S)N(c2ccccc2)N1 (stereo not given)	-1	-1	0	1	-2	1	x	x	x	x
Cc1cc(N/N=C/c2ccc(O)cc2)nc(NS(=O)(=O)c2ccccc2)n1	-2	-7	-1	-5	-4	-2	x	x	x	x
COc1ccc(N2CCN(C(=O)Oc3ccc([N+](=O)[O-])cc3)CC2)cc1	-1	1	0	-1	-3	x	x	x	x	x
Fc1ccccc1OCCSc1nnnn1-c1ccccc1	0	13*	3	8.1*	4	3	1	7.7*	18*	1
O=c1c(-c2cc3ccccc3o2)[n+]([O-])c2ccccc2n1OCc1ccccn1	2.2*	18*	4.3*	15*	5	4	1	9.7*	21*	1
CC(NS(=O)(=O)c1ccc(NC(=O)N2CCCCC2)cc1)c1ccccc1 (stereo not given)	-1	0	-3	0	0	0	x	x	x	x
O=[N+]([O-])c1cccc(-c2csc(Nc3ccccc3)n2)c1	0.9*	14*	0	6.8*	3	2	1	8.0*	17*	0
Cc1csc(NC(=O)c2cnc3ccccc3n2)n1	2.1*	16*	2	15*	6	-1	1	14*	18*	1
COc1ccc(NC(=O)N2CCc3ccccc3C2)cc1OC	-1	2	-1	-1	-1	1	x	x	x	x
COc1cc(-c2nc3ccccc3s2)ccc1O	0	14*	2	8.6*	3	3	1	7.3*	14*	1
CN(C)C=Nc1ccc2nn(-c3ccccc3)nc2c1	1.2*	15*	4.4*	6.7*	6	3	2	8.2*	22*	1
Cc1cc(C(=O)N2CCCC(N3CCN(c4cccc(C(F)(F)F)c4)CC3)C2)nn1C (stereo not given)	-1	1	-2	-1	2	-1	x	x	x	x
Nc1ccccc1SCc1cn2ccccc2n1	1.4*	14*	4.2*	7.4*	3	1	1	5	14*	0
Cc1nc2ccc(C(=O)N3CCCC(CO)(Cc4ccc(F)cc4F)C3)cc2nc1C (stereo not given)	-1	-1	1	-1	1	2	x	x	x	x
Clc1ccc2nc3c4ccccc4cnn3c2c1	1.1*	19*	3	18*	5	3	2	17*	22*	1
COc1cc2ccccc2cc1C(=O)Nc1ccc(C)cc1	1.0*	19*	1	17*	2	5.9*	1	12*	20*	1
C/C(=N\NC(=O)c1nn(C)c(C)c1Br)c1ccc(NC(=O)c2ccccc2F)cc1	0	14*	4.2*	7.2*	1	4.4*	0	0	2	0
CCOC(=O)Cc1csc(NC(=O)C2C3C=CC(C3)C2C(=O)O)n1 (stereo not given)	-1	2	0	-2	-1	0	x	x	x	x
CCn1cc(C(=O)NCc2ccccc2Cl)cn1	-2	-1	0	0	-1	0	x	x	x	x
O=C(CSc1nncs1)Nc1ccc2[nH]c(=O)[nH]c2c1	-1	0	3	0	-1	-1	x	x	x	x
O=C(Nc1ccccc1)c1cc2ccc3ccccc3c2s1	2.8*	15*	1	12*	7	4.4*	1	9.8*	16*	1
O=c1c2ccccc2cnn1-c1ccc2ccccc2c1	1.4*	18*	3	13*	5	1	2	6.6*	17*	1
C/C(=N/NC(=O)c1ccoc1C)c1ccc(N2CCOCC2)cc1	0	19*	3.7*	3	4	0	x	x	3	0
COc1cc2ccccc2cc1C(=O)Nc1ccccc1Cl	2.2*	16*	3	12*	5	4.8*	1	15*	20*	1
SMILES	ssDAF-12 act	hgDAF12 agonist	DAX1 inh-1	hcDAF-12 act	SMARCA2 act	DAX1 inh-2	LXR ag	hcDAF12 ag	hgDAF12 ag	LXRb DAF12 ctr
CN(C)c1ccc(/C=C/c2nc3ccccc3c(=O)[nH]2)cc1	1	19*	3	6.6*	6	3	2	8.1*	5	1
Fc1ccc(/C=N/Nc2ccccn2)cc1	-1	7	2	1	4	2	x	x	x	x
COCCN1Cc2c(sc(C)c2C)N(C(=O)c2ccccc2)C1	1.7*	14*	2	9.2*	4	2	0	3	8	0
Cc1c(C(=O)Nc2ccc(Br)cc2)cnn1C	2.3*	15*	2	11*	2	2	1	6.1*	13*	0
C[C@@H]1COc2cccc(N3CCC[C@@H]3CO)c2S(=O)(=O)N1	-2	2	1	0	-1	x	x	x	x	x
C(=C\c1nc2ccccc2[nH]1)/c1ccccc1	1	14*	2	7.2*	-1	-4	2	8.1*	18*	1
N#CCNC(=O)c1cccn1-c1ncc(C(F)(F)F)cc1Cl	-2	4	0	-2	1	0	x	x	x	x
Nc1ccc2nn(-c3ccc(F)cc3)nc2c1	2.3*	16*	2	14*	4	4.3*	1	2	16*	1
O=C(O)c1nc(N2CCCCC2)ncc1Cl	0	0	0	-1	-5	1	x	x	x	x
Cc1ccc(C(=O)Nc2ccccc2Cl)cc1	1.2*	13*	3	12*	5	7.1*	2	7.3*	16*	1
COCc1c(C(=O)N/N=C(/C)c2ccc(OCc3ccccc3)cc2)nnn1-c1nonc1N	0	14*	1	8.5*	1	0	0	3	8	0
COc1ccc2cc(-c3nc4ccccc4n3C)c(=O)oc2c1	0	16*	4.1*	6.8*	4	3	1	6	11*	0
CCOC(=O)C1CCN(C(=O)c2ccc(OC)cc2OC)CC1	-2	-2	0	-1	-1	1	x	x	x	x
Brc1ccc(-c2noc(-c3ccccn3)n2)o1	1.4*	20*	2	10*	3	2	1	7.8*	21*	1
O=C1CCC(C(=O)N2CCN(c3cnccn3)CC2)CN1CCc1ccccc1 (stereo not given)	-1	-2	0	0	-2	-1	x	x	x	x

High-throughput results (PubChem)
